This note sets out measurements from PubChem BioAssay AID489018 (Southern Research Specialized Biocontainment Screening …, 2010).

Among all 2,300 compounds or so, about 350 (15%) were called active. How the calls were made is not given here. These entries were drawn from the full list. Entries with a potency or affinity are not part of this list.

A short description of this experiment: HepG2 cell cytotoxicity, dose response, cytotoxicity control for non-replicating M. tuberculosis project (AID 489018).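 Further: HepG2 human liver cells.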 As to conditions: series mostly up to 20 µM.
As to `Cc1ccccc1-n1ncc2c([N+](=O)[O-])cc([N+](=O)[O-])cc21`, the call was inactive.

Regarding `Cc1cc(C)n(C(=O)c2ccc([N+](=O)[O-])cc2[N+](=O)[O-])n1`, the outcome was inactive.

As for `N/C(=N/OC(=O)c1ccccc1Cl)c1ncc([N+](=O)[O-])s1`, the compound was classed as inactive.

In the case of `COc1ccc(OC)c(NC(=O)C(=O)NNC(=O)C23CC4CC(CC(C4)C2)C3)c1`, the outcome was inactive.

As for `Brc1ccc(-c2ccc(CNCc3ccccn3)o2)cc1`, the compound was classed as inactive.

For `Cc1ccc2c(c1)c1c3n2CCN=C3CCC1`, the call was inactive.

For `Cc1ccc2[nH]c3c(c2c1)CCCC3NCCO` (stereo unspecified), the outcome was inactive.

`O=C(COc1cccc2ccccc12)Nc1nc2ccccc2[nH]1`: the call was inactive.

In the case of `O=C(OCC(=O)N1CCC(c2ccccc2)=N1)c1ccc([N+](=O)[O-])s1`, the compound was classed as inactive.

Take `Cc1ccc(C(=O)NNC(=S)NC(=O)c2ccc(Cl)cc2)cc1`: the result was inactive.

With `CCCCCOc1ccc(CSC2=NCCN2)cc1[N+](=O)[O-]`, the result was inactive.

Consider `Cc1cc(Br)ccc1OCCCCN1CCC(C)CC1`, for which the compound was classed as inactive.

With `CCOC(=O)CCNC(=O)c1ccc2nc(C3CCCCC3)oc2c1`, the call was inactive.

`CCOc1ccc(/C=N/OCC(=O)Nc2ccc3c(c2)OCO3)cc1`: the compound was classed as inactive.

For the compound `O=C(Cn1cc([N+](=O)[O-])nc1[N+](=O)[O-])N1CCN(c2ccccc2)CC1`, the call was inactive.

As for `CC1=NN(C(=O)c2ccc(Cn3nc(C)c(Br)c3C)cc2)C(O)(C(F)(F)F)C1` (stereo unspecified), the compound was classed as inactive.

As to `O=C(c1ccccc1[N+](=O)[O-])N1N=C(c2ccccc2)CC1(O)C(F)(F)F` (stereo unspecified), the compound was classed as inactive.

With `Cc1ccc(OC(=O)c2ccc(Br)o2)cc1`, the call was inactive.

As to `O=C1NCC(O)=C1C=Nc1ccccc1O`, the compound was classed as inactive.

Consider `COc1cccc(NC(=O)c2ccc(Cn3cc([N+](=O)[O-])cn3)o2)c1`, for which the compound was called inactive.

With `CCc1cccc(OCCCn2ccnc2)c1`, the compound was classed as inactive.

Consider `CCOc1ccc(OCC(=O)Nc2ccc(OC)cc2)cc1`, for which the outcome was inactive.

For `Cc1ccc(-c2noc(CCC(=O)Nc3cccc(C#N)c3)n2)cc1`, the result was inactive.

For the compound `Cn1cccc1/C=C1/C(=O)NC(=S)N(Cc2ccc(F)cc2)C1=O`, the compound was classed as inactive.

Regarding `CCN1/C(=C(\O)c2ccccc2)C(=O)c2ccccc2S1(=O)=O`, the call was inactive.

Regarding `Cc1cc(NC(=O)c2ccccc2F)n(-c2nc3ccccc3[nH]2)n1`, the compound was called inactive.

As to `Cc1cc(Nc2ccccc2)n(-c2nc3ccccc3[nH]2)n1`, the outcome was inactive.

Take `Cc1ccc(C(=O)N/N=C\c2ccc(-c3ccc(Cl)cc3)o2)cn1`: the compound was classed as inactive.

Take `CCN1CSC(=S)N(Cc2ccc(OC)cc2)C1`: the call was inactive.

Consider `COc1cc(/C=N/N(C)C)ccc1OC(=O)c1cccs1`, for which the compound was called inactive.

Regarding `O=C(CC1CCCCC1)NCc1ccccc1`, the compound was classed as inactive.

Turning to `Cc1ccn2c(NC3CCCC3)c(-c3ccccn3)nc2c1`, the compound was classed as inactive.

Consider `O=C(Nc1nnc(-c2ccc(F)cc2)o1)c1cc(Cl)sc1Cl`, for which the call was inactive.

For the compound `COc1cccc(-c2nnc(NC(=O)c3cccc(F)c3)o2)c1`, the result was inactive.

For `O=C(Nc1nnc(-c2ccc(Cl)cc2)o1)c1ccccc1Br`, the call was inactive.

As to `COc1ccc(C(=O)Nc2nnc(-c3ccccc3)o2)cc1OC`, the outcome was inactive.

`Cc1ccc(C(=O)Nc2nnc(-c3ccncc3)o2)cc1`: the outcome was inactive.

As to `COc1cccc(C(=O)Nc2nnc(-c3ccc(F)cc3)o2)c1`, the compound was called inactive.

On to `COc1cccc(C(=O)OCC(=O)Nc2nnc(-c3ccccc3)o2)c1`, for which the compound was called inactive.

In the case of `Cc1cccc(C(=O)Nc2nnc(-c3cccnc3)o2)c1`, the call was inactive.

Regarding `O=C1c2cccc3c([N+](=O)[O-])ccc(c23)C(=O)N1c1ccc(Cl)cn1`, the compound was classed as inactive.

In the case of `Cc1ccc(OCCCCn2ccnc2)c(Cl)c1`, the call was inactive.

For the compound `O=C(CCNc1cccc(Cl)c1)c1ccco1`, the compound was called inactive.

With `CSc1ccccc1NC(=O)c1cc(C(C)C)on1`, the compound was classed as inactive.

Consider `COc1ccc(/C=C2\COc3ccccc3C2=O)cc1OC`, for which the compound was called inactive.

As to `COc1cccc(C(=O)OCC(=O)c2ccc(Br)s2)c1OC`, the outcome was inactive.

As for `CCCCOC(=O)Cn1c(-c2ccccc2)nc2ccccc2c1=O`, the compound was called inactive.

For the compound `O=C(Nc1nnc(-c2ccccc2Cl)o1)c1ccco1`, the outcome was inactive.

Turning to `O=C(Nc1ccc(S(=O)(=O)N2CCOCC2)cc1)c1ccc([N+](=O)[O-])s1`, the compound was classed as inactive.

For the compound `COc1ccc(C(=O)Nc2nnc(C3=COCCO3)o2)cc1`, the result was inactive.

As to `O=C(Nc1nnc(-c2ccc(Cl)cc2)o1)c1cccc(N2C(=O)CCC2=O)c1`, the outcome was inactive.

Take `O=C(Nc1nnc(-c2ccccc2Cl)o1)c1cccnc1`: the call was inactive.

With `COc1ccc(-c2nnc(NC(=O)C3=COCCO3)o2)cc1`, the compound was classed as inactive.

In the case of `O=C(N/N=C/c1cc([N+](=O)[O-])ccc1O)C12CC3CC(CC(C3)C1)C2`, the outcome was inactive.

Turning to `CCN1CCN(c2ccc(S(=O)(=O)N3CCCCC3)cc2NC(=O)c2ccc([N+](=O)[O-])o2)CC1`, the result was inactive.

On to `O=C(OCc1cccc(F)c1)c1ccc2c(=O)n3c(nc2c1)CCC3`, for which the result was inactive.

`CN(C)CC/C=C1/c2ccc(F)cc2Sc2ccc(Cl)cc21`: the outcome was inactive.

As for `O=[N+]([O-])c1cc(-c2nc(-c3ccncc3)no2)cc([N+](=O)[O-])c1`, the result was inactive.

Turning to `O=c1c2cc(Cl)ccc2oc2nc3n(c(=O)c12)CCCS3`, the compound was called inactive.

On to `CC(=O)CC1(OC(C)=O)C(=O)N(C)c2ccccc21` (stereo unspecified), for which the result was inactive.

`O=C(Oc1cccc2cccnc12)c1ccc2c(c1)OCCO2`: the call was inactive.

For `COc1ccc(/C=N/NC(=O)c2ccncc2)cc1CN1CCOCC1`, the compound was classed as inactive.

Turning to `COc1cc(NC(=O)N2CCOCC2)cc(OC)c1`, the compound was called inactive.

Regarding `O=C(CCN1CCOCC1)c1ccc(Cl)cc1`, the result was inactive.

Turning to `Oc1ccc(F)c2cccnc12`, the compound was classed as inactive.

For the compound `O=C(Oc1cccc2cccnc12)c1cccc(-n2cnnn2)c1`, the call was inactive.

Consider `O=C(Oc1cccc2cccnc12)c1cccc([N+](=O)[O-])c1`, for which the compound was called inactive.

As for `COc1cc(OC)cc(OC(=O)c2ccc3c(=O)n4c(nc3c2)CCC4)c1`, the compound was classed as inactive.

Take `CCc1ccc(N2NC(=O)/C(=C/C=C/c3ccco3)C2=O)cc1`: the outcome was inactive.

`Cc1ccccc1OCCCCc1c(C)n[nH]c1C`: the call was inactive.

Take `COc1ccc(C(=O)COC(=O)c2ccc(Cl)nc2)c(OC)c1`: the outcome was inactive.

As for `COc1ccc(N2C(=O)NC(=O)/C(=C/c3ccc([N+](=O)[O-])s3)C2=O)cc1`, the call was inactive.

Consider `CCc1ccc(Cc2cnc(NC(=O)C3=NCCN3)s2)cc1`, for which the call was inactive.

With `CCCCNC(=O)Cc1ccc(C)cc1`, the result was inactive.

Take `COc1cccc2[nH]c3c(Cl)ncnc3c12`: the compound was classed as inactive.

As for `Cc1ccc(C(=O)Oc2cccc(-n3cnnn3)c2)cc1`, the compound was called inactive.

Take `O=C(COc1c(Br)cc(Br)c2cccnc12)N1CCCCC1`: the result was inactive.

With `CCOC(=O)C1(CCc2ccccc2)CCN(Cc2ccccn2)CC1`, the compound was classed as inactive.

Turning to `O=C(OCC(=O)N1CCN(c2ccccc2)CC1)c1cnc(Cl)c(Cl)c1`, the compound was called inactive.

In the case of `Cc1[nH]n2c(=O)c3c(nc2c1-c1ccccc1)CCCC3`, the result was inactive.

As for `O=C(Nc1nc2ccccc2[nH]1)c1cccc([N+](=O)[O-])c1`, the outcome was inactive.

Take `Cc1cc(C)n2[nH]c(=O)c(N=Nc3cccc(C(F)(F)F)c3)c2n1`: the outcome was inactive.

On to `CCOC(=O)c1ccc(-c2ccc(C(=O)Nc3cccnc3)o2)cc1`, for which the outcome was inactive.

Regarding `Cc1cccc(C)c1NC(=O)COC(=O)CCc1c[nH]c2ccccc12`, the compound was classed as inactive.

With `O=C(COc1ccc(-c2ccccc2)cc1)Nc1cccnc1`, the outcome was inactive.

Turning to `O=C(COc1ccc(Nc2ccccc2)cc1)OCC(=O)N1CCCCC1`, the compound was classed as inactive.

As for `CCn1nnc(NC(=O)c2sc3ccccc3c2Cl)n1`, the call was inactive.

`O=C(Nc1nccs1)c1sc2ccccc2c1Cl`: the compound was called inactive.

In the case of `CCCc1ccc(OCc2ccc(C(=O)N/N=C/c3cccnc3)o2)cc1`, the call was inactive.

On to `O=C(Nc1ccc(Cl)c(Cl)c1)O/N=C/c1ccncc1`, for which the compound was classed as inactive.

Regarding `O=C(COc1ccccc1)NNc1nc2ccccc2s1`, the call was inactive.

For `CC(C)(C)/C(O)=C/c1nc2ccccc2oc1=O`, the compound was classed as inactive.

As for `O=C(N/N=C/c1cc([N+](=O)[O-])ccc1O)C1CCCCC1`, the compound was classed as inactive.

Regarding `Cc1ccc(-c2ccc(/C=N/NC(=O)CN3CCCC3)o2)cc1Cl`, the compound was classed as inactive.

As to `Nc1ccc2nc3c(c(Cl)c2c1)CCCC3`, the call was inactive.

On to `Oc1ccccc1/C=N/Nc1nc2ccccc2o1`, for which the outcome was inactive.

For `CCOC(=O)c1cnc(Nc2nc3ccccc3o2)nc1CSC(=S)N1CCCCC1`, the outcome was inactive.

`O=C(OCCCOC(=O)c1ccc([N+](=O)[O-])o1)c1ccc([N+](=O)[O-])o1`: the outcome was inactive.

For `Cc1ccc2oc(=O)c3cc(C(=O)NCCCN4CCCCCC4)sc3c2c1`, the outcome was inactive.

`CN1C(=O)/C(=C/c2cccc(Cl)c2)Sc2ccc(C(=O)N3CCCC3)cc21`: the compound was classed as inactive.

As to `O=C1Nc2cc(C(=O)NCCCN3CCOCC3)ccc2S/C1=C/c1cccc(Cl)c1`, the outcome was inactive.

On to `COc1cccc(/C=C2\SC(=S)N(CCC(=O)N3CCCCC3)C2=O)c1`, for which the outcome was inactive.

`Cc1ccc(/C=N/NC(=O)C2COc3ccccc3O2)s1` (stereo unspecified): the compound was classed as inactive.

With `Cc1ccnc(NC(=O)c2cc3ccccc3o2)c1`, the outcome was inactive.

Take `CC(C)(C)C(=O)/C=C/Nc1ccccc1O`: the result was inactive.

`O=C(OCC(=O)N1CCN(c2ccccc2)CC1)c1ccc(Cl)cc1[N+](=O)[O-]`: the compound was called inactive.

With `COc1cc(NCCC(=O)c2cccs2)c(OC)cc1Cl`, the compound was classed as inactive.

`COC(=O)C1=C(N)OC2=C(C(=O)CC(C)(C)C2)C1c1cccnc1` (stereo unspecified): the outcome was inactive.

`CCOC(=O)CNC(=O)CNC(=O)c1nn(-c2ccc(OC)c(Cl)c2)c(=O)c2ccccc12`: the compound was called inactive.

With `Cc1cc(Cl)cc(C)c1OCCCCn1ccnc1`, the result was inactive.

For the compound `CCCCn1c(=O)c(C(=O)Nc2nnc(C(C)C)s2)c(O)c2ccccc21`, the compound was classed as inactive.

Consider `CCCCn1c(=O)c(C(=O)Nc2ncccc2C)c(O)c2ccccc21`, for which the compound was called inactive.

Regarding `CCn1c(=O)c(C(=O)Nc2ncccc2C)c(O)c2ccccc21`, the compound was classed as inactive.

For the compound `Cc1cccnc1NC(=O)c1c(O)c2ccccc2n(C)c1=O`, the compound was classed as inactive.

In the case of `CCCCCCn1c(=O)c(C(=O)Nc2nnc(C)s2)c(O)c2ccccc21`, the compound was classed as inactive.

Turning to `C=CCn1c(=O)c(C(=O)Nc2cccnc2)c(O)c2ccccc21`, the outcome was inactive.
